Only some compounds are listed: those with a hit (about 21% of all), similar ones and a draw of the others.
Pf growth 96h: Primary qHTS for delayed death inhibitors of the malarial parasite plastid, 96 hour incubation; P. falciparum luciferase reporter growth, 96 h; Potency, µM (doses to about 28.7 µM), inactives show top-dose activity change, negative = inhibition, hits mostly inhibitors; actives 6.9% (n = 320,000); further: potency means the concentration at half of the fitted maximal effect; on the % scale 0 is the no-effect control and ±100 the full control effect
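Plates of compound plus infected erythrocytes (2% hematocrit, 0.05% parasitemia final) incubate 96 hours, 37 C, 5% CO2. Detection reagent added; reduced luminescence from the parasites' luciferase reporter flags inhibition.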
CHX counter: Cycloheximide Counterscreen for Small Molecule Inhibitors of Shiga Toxin | actives 12% (n = 300,000) | AID 2314, 2010 | max response, % | cell reporter, cycloheximide protein synthesis inhibition counterscreen; in the data active means max response mostly above about 13%, no sharp cut-off; inactive means mostly below about 14%; further: read at 38.3 µM for the half of the compounds with a filed dose; 0% is about no effect
NS1 function inh: qHTS Assay for Inhibitors of Influenza NS1 Protein Function; Potency, µM (highest dose often 46.1 µM), for inactives: at the top dose activity, positive = more growth; actives 0.4% (n = 270,000); AID 2326, 2010; calls by dose curve; further: potency means the concentration at half of the fitted maximal effect; actives are rising curves; nearly all actives have a fitted effect of over 50% in size
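Read-out: OD600 growth recovery of NS1-expressing budding yeast. Cells grown overnight at 30C in -URA glucose medium, washed, resuspended and diluted 1:100 in 2% galactose assay medium, pH 6.0. Same strain lacking NS1 served as positive control.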
SARS PLpro yeast: qHTS of Yeast-based Assay for SARS-CoV PLP | AID 485353, 2010 | S. cerevisiae expressing SARS-CoV PLpro, growth rescue | Potency, µM (top dose mostly 32.9 µM), without a hit: at the highest dose activity, positive = growth rescue, most hits filed as activators | actives 0.19% (n = 330,000); calls by dose curve; further: potency means the concentration at half of the fitted maximal effect; 0% is about no effect; nearly all actives have a fitted effect of over 55% in size
Shiga inhibitor: A qHTS for Small Molecule Inhibitors of Shiga Toxin; Vero cells, Shiga toxin protein synthesis inhibition reporter; inhibition, % at 38.7 µM; actives 9.2% (n = 290,000); in the data active means inhibition mostly above about 28%, no sharp cut-off; inactive means mostly below about 43%; further: 0% is about no effect
Pf growth 48h: Primary qHTS for delayed death inhibitors of the malarial parasite plastid, 48 hour incubation | P. falciparum luciferase growth in erythrocytes, 48 h | Potency, µM (doses to about 28.7 µM), for inactives: at the top dose activity change, negative = inhibition, most hits filed as inhibitors | actives 5.9% (n = 310,000) | AID 504832, 2011; further: potency means the concentration at half of the fitted maximal effect; on the % scale 0 is the no-effect control and ±100 the full control effect
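Luciferase-expressing parasites in RBCs, 2% Hct / 0.1% parasitemia final; RPMI 1640 + 0.5% Albumax; 37 C, 5% CO2, one generation; luminescence read-out, lower signal = inhibition.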
An asterisk follows results filed as active; u = inconclusive; x = no result given; + = active, no number. Unless noted, the call rests on the fitted dose curve; in most records, active means well fitted inhibition curve with a large enough effect; inconclusive means small, poorly fitted or top-dose-only effect, or another doubt; inactive means no such curve, though single readings can be large or run the other way.

SMILES | Pf growth 96h | CHX counter | NS1 function inh | SARS PLpro yeast | Shiga inhibitor | Pf growth 48h
O=C(c1cncc(Br)c1)N1CCN(S(=O)(=O)c2ccc(Cl)cc2)CC1 | -4.6% | -2.9 | 7.2% | 0.2% | -3.7 | -8.9%
CCCSc1nc2ccsc2c(=O)n1CC | 42.4% | 11.0 | x | -1.6% | 2.2 | 62.0%
Cc1ccc(NC(=O)N2CCCC2C(=O)Nc2ccc3c(c2)OCCO3)cc1 (stereo not drawn) | 3.1% | 2.3 | 12.4% | -17.9% | 21.1 | 31.2%
c1ccc(-n2cnnn2)cc1 | -15.8% | x | x | x | x | -8.5%
CCOC(=O)c1[nH]c(C)c(C(=O)NC)c1C | 388.9% | -3.5 | 4.5% | -7.4% | -2.9 | 40.0%
COc1ccccc1NCc1ccc([N+](=O)[O-])s1 | u | 9.6 | 10.6% | u | -73.2 | 27.4%
O=C(Nc1ccncc1)c1ccc(Cl)c(S(=O)(=O)N2CCCCC2)c1 | 1.85µM* | x | x | -7.5% | x | u
Cc1ccsc1C1C(C#N)=C(N)N(N(C)C)C2=C1C(=O)CC(C)(C)C2 (stereo not drawn) | u | -0.5 | x | -0.1% | 1.6 | u
Cc1ccc2c(c1)C(c1ccccc1)CC(=O)O2 (stereo not drawn) | 22.2% | 0.9 | 3.1% | 0.4% | -6.4 | 3.3%
COc1ccc(C2OC(=O)CC2C(=O)NCc2ccc(C)cc2)cc1OC (stereo not drawn) | 9.28µM* | -2.7 | x | -0.1% | -7.9 | -23.1%
Nc1nc(Nc2ccccc2Br)nc(C(F)(F)F)n1 | 10.4µM* | 11.7 | -33.2% | -11.2% | 24.3 | 46.7%
COc1cc2c(cc1OC)C(c1ccccc1)N(C(=O)C(C)(C)C)CC2 (stereo not drawn) | 2.4% | 1.4 | -1.6% | -0.8% | -6.5 | 30.3%
Brc1cnc2nc(SCc3nc4ccccc4[nH]3)[nH]c2c1 | 33.9% | 1.2 | u | 0.9% | -2.3 | u
C=C(C)CSc1nc(N)c2c(C)c(C)sc2n1 | x | 18.9* | -5.8% | 19.6% | 47.7 | 23.4%
O=C(NCCOCCNC(=O)OCc1ccccc1)OCc1ccccc1 | 0.0% | 5.7 | x | 2.3% | -8.7 | 1.7%
COc1ccccc1C(=O)NCCC(=O)Nc1ccc(S(=O)(=O)N2CCCC(C)C2)cc1 (stereo not drawn) | u | x | x | -6.1% | x | 14.7µM*
COc1cccc(CNC(=O)c2ccc(CS(=O)Cc3ccc(C)cc3)o2)c1 (stereo not drawn) | u | -1.6 | 11.1% | 3.0% | -3.9 | -8.6%
CCCCc1cc(=O)oc2cc(C)cc(OCC(=O)Nc3ccccn3)c12 | u | 21.1* | -10.5% | -7.9% | 60.8* | 4.15µM*
Cc1ccc(NCc2ccco2)cc1C | u | 27.3* | 0.1% | -0.2% | 70.1* | 17.5%
O=C(CSCc1ccc(Cl)cc1)NCc1ccc2c(c1)OCO2 | -1.0% | -2.5 | -14.2% | x | -2.6 | -2.8%
O=C(O)c1cccc(NC(=S)NC(=O)c2ccncc2)c1 | 9.28µM* | 9.6 | x | 0.5% | 7.9 | 32.0%
CC(=O)N1CCN(C(=O)CCC(=O)O)CC1 | 62.0% | -2.2 | -0.9% | -0.3% | -2.8 | 11.1%
COC(=O)c1[nH]c2ccc(Cl)cc2c1NC(=O)CN1CCC(C(N)=O)CC1 | u | -6.7 | -0.4% | 2.8% | -9.3 | 11.7µM*
O=C(Nc1ccc(S(=O)(=O)N2CCOCC2)cc1)c1ccc([N+](=O)[O-])o1 | u | 19.4* | 1.7% | -1.9% | 61.4* | 10.4µM*
COc1cc(/C=N/NC(=S)Nc2cccc(C(=O)O)c2)cc(OC)c1OC | -0.6% | 5.9 | 2.9% | 16.8% | -2.1 | 41.0%
SMILES | Pf growth 96h | CHX counter | NS1 function inh | SARS PLpro yeast | Shiga inhibitor | Pf growth 48h
O=c1oc(-c2ccco2)nc2c1cnn2-c1ccccc1 | -5.1% | -2.8 | -59.3% | -8.2% | -15.3 | -4.0%
O=C(Nc1nc2ccc(F)cc2s1)c1ccccn1 | -71.1% | -0.9 | -1.6% | -12.2% | 25.8 | -63.2%
COc1ccc(CCNC(=O)CNS(=O)(=O)c2cccs2)cc1OC | x | -2.6 | 1.0% | -1.2% | -4.9 | 1.5%
COc1ccc(S(=O)(=O)N2CCN(C(=O)c3ccco3)CC2)cc1C(C)(C)C | -5.3% | -3.2 | -16.6% | 0.1% | x | u
CCCN1CCC(N2CCN(c3ccc([N+](=O)[O-])cc3)CC2)CC1 | 5.86µM* | 0.9 | 12.4% | -2.1% | -16.1 | u
CC1CCN(S(=O)(=O)c2ccc3c(c2)N(CC(=O)NCCCN2CCCC(C)C2)C(=O)CS3)CC1 (stereo not drawn) | -4.2% | 1.1 | -21.8% | -1.9% | -10.2 | u
Cc1ccc(-c2nc(NCc3ccco3)n(C(=O)c3ccco3)n2)cc1 | 18.1% | 42.1* | x | -0.4% | 121.6* | 307.3%
CCN(CC)c1ccc2ccc(=O)oc2c1 | 9.28µM* | 11.8 | -7.8% | -0.7% | 15.6 | -34.3%
CC(C)COc1ccc(C(=O)Nc2ccccc2[N+](=O)[O-])cc1 | 10.4µM* | 53.2* | -8.6% | -24.7% | + | 120.4%
Cc1cc(/C=N/Nc2ccc([N+](=O)[O-])cn2)c(C)n1-c1ccccc1 | x | 27.1* | 6.3% | -9.1% | 77.5* | u
Fc1cc(F)cc(Nc2nc(Cl)nc(NC3CCCC3)n2)c1 | u | x | x | -0.1% | x | 0.7%
O=C(OCC(=O)N1CCN(c2ccccc2)CC1)c1ccc(Cl)nc1 | 14.4% | x | x | 3.0% | x | 14.3%
COC(=O)c1ccc(CNC(=O)CSC2=NCCS2)cc1 | 30.6% | 11.3 | x | -2.0% | 22.2 | 4.8%
O=C(Nc1ccc2c(c1)S(=O)(=O)N=C1CCCCCN12)c1ccccc1Cl | u | 2.8 | x | 1.1% | 2.8 | u
Cc1cc(C)nc(NS(=O)(=O)c2ccc(NC(=O)Cc3ccccc3F)cc2)n1 | 3.4% | -4.2 | -0.5% | -1.4% | 15.0 | 7.1%
O=C1/C(=C/c2ccccn2)SC(=S)N1N1CCOCC1 | -0.7% | -0.5 | 2.0% | -0.3% | -11.2 | -17.4%
CCS(=O)(=O)N1Cc2ccccc2CC1C(=O)Nc1nnc(SCc2ccc(F)cc2)s1 (stereo not drawn) | u | 2.6 | u | 12.8% | 14.1 | -26.3%
CC(C)CCNC(=O)COc1ccc2c(c1)C(=O)CC(C)(C)O2 | x | 17.3* | 1.1% | 1.4% | 87.1* | 5.5%
COc1ccc(C2(c3ccc(OC)cc3)NC(=O)N(CC(=O)Nc3ccc(C(=O)N(C)C)cc3)C2=O)cc1 | u | -2.0 | -14.2% | -2.9% | -11.6 | u
CCOC(=O)c1[nH]c(C)c(C(=O)OCCOc2cccc(C)c2)c1C | 2.62µM* | 21.5* | -5.0% | 22.7% | 10.3 | 7.38µM*
Cc1ccc(-c2csc(N(C)C(=O)c3c(C)nn(-c4ccccc4)c3Cl)n2)cc1 | u | -0.4 | 20.8% | -2.3% | -6.7 | 11.7µM*
O=S1(=O)Cc2cc3ccccc3cc2C1 | 50.9% | -3.2 | 1.2% | -0.3% | -1.5 | 18.4%

Compound activity as filed in PubChem BioAssay.
